# Source: PMC5540273 (PLoS ONE, 2017)
# Like-named read-outs stand apart in the source and are kept apart here.
# Columns and labels:
# GRK1 = settings: concentration: 1 μM, replicates: in singlicate; n = 1
# GRK2 = system: T1, GRK2; settings: concentration: 1 μM, replicates: in singlicate; n = 1
# T1 construct: gene ADRBK1
# GRK3 = system: T2, GRK3; settings: concentration: 1 μM, replicates: in singlicate; n = 1
# T2 construct: gene ADRBK2
# GRK4 = settings: concentration: 1 μM, replicates: in singlicate; n = 1
# GRK7 = settings: concentration: 1 μM, replicates: in singlicate; n = 1
# GSK3A = settings: concentration: 1 μM, replicates: in singlicate; n = 1
# GSK3B = settings: n = 1
# HASPIN = system: T3, HASPIN; settings: concentration: 1 μM, replicates: in singlicate; n = 1
# T3 construct: gene GSG2
# HCK = settings: concentration: 1 μM, replicates: in singlicate; n = 1
# HIPK1 = settings: concentration: 1 μM, replicates: in singlicate; n = 1
# [1] = concentration: 1 μM, replicates: in singlicate
# 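Also: KINOMEscan kinase panel screen.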
structure (smiles),measurement,setting,value
Cc1ccc(O)cc1Nc1cc(C(F)(F)F)nc2ccc(-c3ccncc3)cc12 [GW630823],%Inh,GRK1,0%
same,%Inh,GRK2,0%
same,%Inh,GRK3,0%
same,%Inh,GRK4,0%
same,%Inh,GRK7,0%
same,%Inh,GSK3A,5%
same,%Inh,GSK3B; [1],0%
same,%Inh,HASPIN,0%
same,%Inh,HCK,18%
same,%Inh,HIPK1,8%
Oc1ccc2ncnc(Nc3ccc(OCc4ccccc4)cc3)c2c1 [GI262866],%Inh,GRK1,7%
same,%Inh,GRK2,0%
same,%Inh,GRK3,6%
same,%Inh,GRK4,18%
same,%Inh,GRK7,0%
same,%Inh,GSK3A,0%
same,%Inh,GSK3B; [1],0%
same,%Inh,HASPIN,17%
same,%Inh,HCK,0%
same,%Inh,HIPK1,0%
Clc1cccc(-c2nc(Nc3ccncc3)c3ccccc3n2)c1 [GW873004],%Inh,GRK1,10%
same,%Inh,GRK2,0%
same,%Inh,GRK3,0%
same,%Inh,GRK4,0%
same,%Inh,GRK7,0%
same,%Inh,GSK3A,0%
same,%Inh,GSK3B; [1],0%
same,%Inh,HASPIN,50%
same,%Inh,HCK,26%
same,%Inh,HIPK1,43%
FC(F)(F)c1ccc(-c2nn3ncccc3c2-c2ccnc(Nc3cccc(C(F)(F)F)c3)n2)cc1 [GW828205],%Inh,GRK1,11%
same,%Inh,GRK2,0%
same,%Inh,GRK3,0%
same,%Inh,GRK4,25%
same,%Inh,GRK7,0%
same,%Inh,GSK3A,1%
same,%Inh,GSK3B; [1],10%
same,%Inh,HASPIN,0%
same,%Inh,HCK,10%
same,%Inh,HIPK1,39%
Cc1ccc(C)c(NC(=O)NCCNc2ccnc(Nc3ccc(F)cc3)n2)c1 [GSK1379878],%Inh,GRK1,0%
same,%Inh,GRK2,0%
same,%Inh,GRK3,17%
same,%Inh,GRK4,0%
same,%Inh,GRK7,0%
same,%Inh,GSK3A,3%
same,%Inh,GSK3B; [1],0%
same,%Inh,HASPIN,4%
same,%Inh,HCK,0%
same,%Inh,HIPK1,0%
CS(=O)(=O)CCNCc1nc(-c2ccc3ncnc(Nc4ccc(OCc5cccc(F)c5)c(Cl)c4)c3c2)cs1.Cl [GW583340],%Inh,GRK1,0%
same,%Inh,GRK2,0%
same,%Inh,GRK3,28%
same,%Inh,GRK4,0%
same,%Inh,GRK7,0%
same,%Inh,GSK3A,0%
same,%Inh,GSK3B; [1],1%
same,%Inh,HASPIN,0%
same,%Inh,HCK,0%
same,%Inh,HIPK1,0%
Nc1nc(-c2ccc3c(N)n[nH]c3c2)cc(N2CCCCC2)n1 [GSK2228768],%Inh,GRK1,0%
same,%Inh,GRK2,0%
same,%Inh,GRK3,30%
same,%Inh,GRK4,0%
same,%Inh,GRK7,0%
same,%Inh,GSK3A,0%
same,%Inh,GSK3B; [1],0%
same,%Inh,HASPIN,0%
same,%Inh,HCK,0%
same,%Inh,HIPK1,0%
Cl.c1ccc(Cn2ncc3cc(Nc4ncnc5ccccc45)ccc32)cc1 [GW273749],%Inh,GRK1,0%
same,%Inh,GRK2,0%
same,%Inh,GRK3,0%
same,%Inh,GRK4,0%
same,%Inh,GRK7,0%
same,%Inh,GSK3A,10%
same,%Inh,GSK3B; [1],14%
same,%Inh,HASPIN,8%
same,%Inh,HCK,0%
same,%Inh,HIPK1,0%
Cl.Cn1ccc(-c2cccc(Nc3ccnc4cc(-c5nccs5)ccc34)c2)n1 [GW525701],%Inh,GRK1,1%
same,%Inh,GRK2,0%
same,%Inh,GRK3,64%
same,%Inh,GRK4,0%
same,%Inh,GRK7,0%
same,%Inh,GSK3A,0%
same,%Inh,GSK3B; [1],12%
same,%Inh,HASPIN,8%
same,%Inh,HCK,0%
same,%Inh,HIPK1,0%
Nc1n[nH]c2nnc(-c3ccccc3)cc12 [SB-517389],%Inh,GRK1,0%
same,%Inh,GRK2,0%
same,%Inh,GRK3,0%
same,%Inh,GRK4,0%
same,%Inh,GRK7,0%
same,%Inh,GSK3A,71%
same,%Inh,GSK3B; 1 µM,19%
same,%Inh,HASPIN,0%
same,%Inh,HCK,0%
same,%Inh,HIPK1,56%
O=C(CCO)NCCn1ccc2ncnc(Nc3ccc(Oc4cccc(C(F)(F)F)c4)c(Cl)c3)c21,%Inh,GRK1,13%
same,%Inh,GRK2,0%
same,%Inh,GRK3,0%
same,%Inh,GRK4,0%
same,%Inh,GRK7,0%
same,%Inh,GSK3A,6%
same,%Inh,GSK3B; [1],0%
same,%Inh,HASPIN,0%
same,%Inh,HCK,36%
same,%Inh,HIPK1,19%
O=C(NCCCN1CCCC1=O)c1cnc(NCc2cc(Cl)ccc2Cl)nc1NC1CCNCC1,%Inh,GRK1,33%
same,%Inh,GRK2,2%
same,%Inh,GRK3,22%
same,%Inh,GRK4,0%
same,%Inh,GRK7,68%
same,%Inh,GSK3A,0%
same,%Inh,GSK3B; [1],0%
same,%Inh,HASPIN,0%
same,%Inh,HCK,3%
same,%Inh,HIPK1,5%
COc1ccc(NC(=O)Nc2ccc(C)c(-c3ccc(C(=O)Nc4ccncc4)cc3)c2)cc1 [GSK1398475],%Inh,GRK1,0%
same,%Inh,GRK2,0%
same,%Inh,GRK3,11%
same,%Inh,GRK4,0%
same,%Inh,GRK7,0%
same,%Inh,GSK3A,15%
same,%Inh,GSK3B; [1],7%
same,%Inh,HASPIN,0%
same,%Inh,HCK,0%
same,%Inh,HIPK1,0%
COc1cc2c(Nc3cccc(NC(=O)c4ccccc4)c3)ncnc2cc1OCCCN1CCOCC1 [GSK223810],%Inh,GRK1,0%
same,%Inh,GRK2,14%
same,%Inh,GRK3,0%
same,%Inh,GRK4,15%
same,%Inh,GRK7,0%
same,%Inh,GSK3A,0%
same,%Inh,GSK3B; [1],0%
same,%Inh,HASPIN,0%
same,%Inh,HCK,0%
same,%Inh,HIPK1,0%
COc1ccc(Nc2nccc(N3CCC(NC(=O)Nc4ccc5c(c4)OCO5)C3)n2)cc1 (centres unmarked) [GSK1379745],%Inh,GRK1,13%
same,%Inh,GRK2,0%
same,%Inh,GRK3,20%
same,%Inh,GRK4,15%
same,%Inh,GRK7,0%
same,%Inh,GSK3A,0%
same,%Inh,GSK3B; [1],7%
same,%Inh,HASPIN,13%
same,%Inh,HCK,0%
same,%Inh,HIPK1,0%
C[C@@H]1CCN(C(=O)CO)C[C@@H]1N(C)c1ncnc2[nH]ccc12,%Inh,GRK1,16%
same,%Inh,GRK2,17%
same,%Inh,GRK3,22%
same,%Inh,GRK4,0%
same,%Inh,GRK7,25%
same,%Inh,GSK3A,0%
same,%Inh,GSK3B; [1],0%
same,%Inh,HASPIN,8%
same,%Inh,HCK,25%
same,%Inh,HIPK1,15%
COc1cc2ncnc(Nc3ccc(OCc4ccccc4Br)c(Cl)c3)c2cc1OC.Cl [GI261590],%Inh,GRK1,0%
same,%Inh,GRK2,0%
same,%Inh,GRK3,41%
same,%Inh,GRK4,0%
same,%Inh,GRK7,0%
same,%Inh,GSK3A,0%
same,%Inh,GSK3B; [1],10%
same,%Inh,HASPIN,34%
same,%Inh,HCK,25%
same,%Inh,HIPK1,0%
